The structures appear in SMILES notation. Screen size: about 48,000 compounds; about 13,000 (27%) showed an effect of 50% or more. This is one part of the list.

The assay has as its system Wolbachia pipientis. Briefly: Anti-Wolbachia Cell-Based Screen. In kind it is functional. Set-up: scale not given: in the data most compounds retested in dose-response had high values. To be noted: 5 µM.
Turning to `CNC(=O)NC(=O)Cn1cc(-c2ccccc2)cn1`, the “Percent Effect” value amounted to -1.753%. Take `CCS(=O)(=O)CC(=O)Nc1ccc2oc(C3CC3)nc2c1`: the “Percent Effect” value is listed as -4.895%. The value for `COCCCC1(CO)CCCN(Cc2cccc(C#N)c2)C1` (centres undefined) was 1.897%; that for `Cc1cnc(C(=O)N2CCC3(CCCN(c4nncs4)C3)C2)cn1` (centres undefined) was -22.67%; that for `CCCc1ccc(CN2CCN(c3ncccn3)[C@@H]3CS(=O)(=O)C[C@@H]32)o1` was -1.361%. As for `CN(CCn1cccn1)c1cc(C(F)(F)F)nc(-c2cccnc2)n1`, the “Percent Effect” value is -9%.

As to `c1cncc(-c2nnc([C@H]3CCN(CC4CC4)C3)o2)c1`, the “Percent Effect” value is recorded as 10.36%. Then `CSc1ccc(CN(C(=O)c2cc[nH]n2)C2CC2)cc1`, with -13.27%. Then `COc1cccc(N2CCC(CNC(=O)NCc3ccco3)C2)c1` (centres undefined), with 2.217%; and `CCC(C)Oc1ccc(CNCCc2c[nH]cn2)cc1Cl` (centres undefined), with 95.83%; and `CC(C)=CCN1CCN(Cc2ncc[nH]2)[C@H]2CS(=O)(=O)C[C@H]21`, with -11%. Then `COc1cc(N2C[C@@H]3COC[C@@H](Cc4nnc(C)o4)[C@@H]3C2)ncn1`, with 80.24%.

For the molecule `Cc1cc(C(=O)NCCn2nc3ccccn3c2=O)[nH]n1`, the “Percent Effect” value is -11.84%. Then `CN(c1ccncn1)C1CC2(CCN(C(=O)c3cncs3)C2)C1` (centres undefined), with 101.7%; and `CC(=O)N(Cc1noc(C)n1)C1CCN(Cc2c(C)noc2C)C1` (centres undefined), with 106.6%; and `O=C1NCCCCC1NS(=O)(=O)N1CCCCC1` (centres undefined), with 30.79%.

Consider `COCCCN1CC2(CCN(Cc3cc(C(C)C)no3)CC2)CC1=O`, for which the “Percent Effect” value is recorded as -15.73%. The value for `COc1cccc(/C=C/CCN2CCN(S(C)(=O)=O)CC2)c1` was -6.634%; that for `CC(C)c1nnc2n1CCN(C(=O)CN(C)Cc1ccccc1)C2` was 95.98%. For the molecule `Cc1cc(C(=O)NCCCn2nccc2C2CC2)c(=O)[nH]c1C`, the “Percent Effect” value is listed as -16.3%. The value for `O=S(=O)(Nc1cnc(N2CCOCC2)nc1)c1ccc(Cl)cc1` was -1.506%; that for `Cc1ccc(C(=O)NCc2ccc(N(C)C)cc2)cn1` was -15.59%. Then `Cc1nc(CNC2CCc3ncnn3C2)oc1C` (centres undefined), with -6.098%; and `O=C(Cc1ccsc1)N1C[C@@H]2COC[C@]2(COCc2cccnc2)C1.O=C(O)C(F)(F)F`, with -1.782%. Then `CCCc1noc(CN2CCC(N(C)Cc3nnc(C4CC4)o3)C2)n1` (centres undefined), with 109.8%; and `Nc1ncncc1-c1noc([C@@H]2CCCN2CCCc2ccccc2)n1`, with 5.428%. On to `O=C([C@@H]1C[C@@H]2CCN(Cc3ccco3)C[C@H]2O1)N1CCCO1`, for which the “Percent Effect” value is given as -6.348%. Take `CC1CCC(NC(=O)Nc2ccc(CC(=O)N(C)C)cc2)CC1` (centres undefined): the “Percent Effect” value was 5.136%. The value for `CCOCC1CN(C(=O)c2cccs2)Cc2nn(C)cc21` (centres undefined) was -4.192%; that for `NS(=O)(=O)NCc1cc(-c2ccc(C(F)(F)F)cc2)n[nH]1` was 103.6%; that for `CC[C@@]1(O)CCN(C(=O)CCNC(=O)c2ccc(F)cc2)C[C@H]1O` was -29.52%.

Take `O=C(c1ccc(OCC2CC2)nc1)N1CCCC(n2ccnc2)C1` (centres undefined): the “Percent Effect” value was determined as -1.875%. Regarding `COc1cc(N2C[C@H]3CN(C(=O)c4cccnc4)C[C@H]3C2)ncn1.O=C(O)C(F)(F)F`, the “Percent Effect” value is -0.6433%.

With `Cc1csc(N2CCN(CC(=O)Nc3c(C)n[nH]c3C)CC2C)n1` (centres undefined), the “Percent Effect” value is 7.256%.

As for `COc1ccc(N2CCC(NC(=O)c3ccc(C#N)cc3)CC2)cc1`, the “Percent Effect” value was 89.14%. The value for `CSCCC(NC(=O)c1ccc2ccccc2n1)C(=O)NC1CC1` (centres undefined) was 3.734%; that for `C/C=C(\C)CN(CCN1CCOCC1)Cc1ccco1` was 118.7%; that for `O=C(NCc1ccccn1)c1cc2n(n1)CCNC2` was 99.68%.

`CCCn1cnc2c1CN(C(=O)c1ccc(F)cc1)[C@H](C(=O)OC)C2`: the “Percent Effect” value was found to be 6.422%. As for `Cc1ccc(C(=O)N2CCC3(CCN(Cc4ccccn4)C3=O)C2)cn1` (centres undefined), the “Percent Effect” value is given as 76.19%. Then `O=C(NCCOc1ccccc1)c1ccc2c(c1)C(=O)NC2=O`, with -4.876%; and `O=C(Nc1cnccn1)[C@@H]1COC[C@H]2CN(C3CCCC3)C[C@H]21.O=C(O)C(F)(F)F`, with 2.256%. The value for `COCc1nc(NC(C)c2c(C)n[nH]c2C)c2cnn(C)c2n1` (centres undefined) was 8.424%; that for `O=C(O)C(F)(F)F.O=C(c1cscn1)N1CCc2ncc(CN3CCCC3)n2CC1` was -30.66%. For `Cc1ncc(C(=O)NCCNc2ncccn2)s1`, the “Percent Effect” value was determined as 110.1%. On to `CN(C)c1cc(CNC(=O)c2n[nH]c(=O)c3ccccc23)ccn1`, for which the “Percent Effect” value was 128.9%. The value for `Cc1ccc2c(c1)OC(C)CN2C(=O)Cc1ccc(C)nc1` (centres undefined) was -1.859%; that for `COCCn1ccnc1C1CCCN(c2ncnc3c2CCC3)C1` (centres undefined) was -0.4091%. Consider `Cc1ncc(CNC(=O)CCc2cccc(F)c2)c(C2CCCN2C)n1` (centres undefined), for which the “Percent Effect” value is given as 2.906%. The value for `CC(=O)N(CCC(=O)NC1(C#N)CCC1)Cc1ccccc1` was -20.67%. As to `Cn1ccc(CN2CCC(Oc3ccccc3)CC2)cc1=O`, the “Percent Effect” value stood at 0.4399%. On to `O=C(NCCCn1cccn1)N1CCCC1c1ccncc1` (centres undefined), for which the “Percent Effect” value is 20.68%.

For `CN(CCCNC(=O)CN1CCS(=O)(=O)CC1)c1ccccc1`, the “Percent Effect” value stood at 9.575%.

As for `CCc1ccc(C(=O)O)cc1S(=O)(=O)N(C)c1cccc(C#N)c1`, the “Percent Effect” value came out at -20.44%. For the molecule `CN1CCN(Cc2ccccc2Oc2nccc3occc23)CC1`, the “Percent Effect” value is 2.64%. On to `CC(O)Cc1cn(CC2CCN(C3CCSCC3)CC2)nn1` (centres undefined), for which the “Percent Effect” value is -14.87%. The value for `c1ccc(OCCN2CCCC(c3noc(C4CC4)n3)C2)cc1` (centres undefined) was -2.8%; that for `Cc1cc(C(=O)N2CCCCC2c2nc(C)cs2)[nH]n1` (centres undefined) was 5.063%.

Turning to `CC(NCc1cccnc1)c1ccc(OCC(=O)NC2CC2)cc1` (centres undefined), the “Percent Effect” value is -5.583%. In the case of `Cc1nc(CN(C)C2CCN(Cc3cnc(C)s3)C2)no1` (centres undefined), the “Percent Effect” value amounted to 106.5%.

Consider `O=C(O)[C@H]1OCC(=O)N(Cc2cccc(Cl)c2)[C@@H]1c1ccccc1`, for which the “Percent Effect” value is on record as 97.67%.

As to `Cc1nn(C)c(C)c1NC(=O)CN1CCOC(Cn2cccn2)C1` (centres undefined), the “Percent Effect” value is recorded as -5.215%. Then `O=C(CN1CCc2c(ncn2C2CC2)C1)NC1CCOCC1`, with 127.5%; and `O=C1OC2(CCN(CC3CCCO3)CC2)CN1CCc1ccccc1` (centres undefined), with 4.853%; and `CCn1c(C2CCN(C(=O)COCC(F)(F)C(F)F)CC2)n[nH]c1=O`, with 14.31%. For `Fc1cnc(N2C[C@@H]3COC[C@]3(COc3ccccn3)C2)nc1.O=C(O)C(F)(F)F.O=C(O)C(F)(F)F`, the “Percent Effect” value is listed as 104.4%.

In the case of `Cc1noc(CCNC(=O)c2ccc(N(C)C)c(F)c2)n1`, the “Percent Effect” value is -15.61%. The value for `CN(CC1CCN(CCO)CC1)CC(O)c1ccc(F)cc1` (centres undefined) was 8.04%; that for `CC(C)CN1C(=O)C2(CCCC2)NC12CCSCC2` was -2.921%; that for `O=C(c1ccc2sccc2c1)N1CCC(C(=O)O)(n2ccnc2)CC1` was -1.881%. The value for `CN(C)C(=O)CN1C[C@@H]2CC[C@H](C1)N(Cc1ccccc1OCCO)C2` was -40.78%; that for `N#Cc1ccc(C(=O)N2CCOC[C@H](Oc3cnccn3)C2)cc1` was -4.484%. The value for `Cc1ccc2c(c1)C1(CCNCC1)CC2N1CCOCC1` (centres undefined) was 0.9204%; that for `CN1CCc2[nH]nc(C(=O)N3CCC4(CCCO4)CC3)c2C1` was 17.17%. For `COCCN1CCC(CNC(=O)C2(NC(C)=O)CCCCC2)CC1`, the “Percent Effect” value is recorded as 17.17%.

In the case of `COCCNC(=O)c1ccc2ccc(N(C)CC3CC3)n2c1`, the “Percent Effect” value is reported as 103.1%. With `CC(=O)NC[C@]1(O)CCN(C(=O)c2ccc(C)c(F)c2)C[C@H]1O`, the “Percent Effect” value stood at 111.8%. The value for `CNc1cc(CNC(=O)c2ccccn2)nc(-c2ccncc2)n1` was -12.05%; that for `CCOCc1ccc(CNc2cncc(-n3cccn3)n2)cc1` was 106.2%. The value for `Cc1nc2cc(C(=O)N(CCN(C)C)CCN(C)C)ccc2n1C` was -1.95%; that for `O=C(c1cnc(O)c(Cl)c1)N1CCCC(c2nccs2)C1` (centres undefined) was 105%; that for `Cc1nc(CN2C(=O)CC[C@@H]3[C@H]2CCN3C2CCOC2)cs1.O=C(O)C(F)(F)F` (some centres undefined) was 91.6%. The value for `CCN1CCOCC2(CCCN(c3nncs3)C2)C1` (centres undefined) was -9.534%; that for `CCc1c(NCc2cccnc2)cnn1CC(C)C` was -15.31%. In the case of `O=C(NCCNC1CCN(c2nccs2)CC1)c1cccs1`, the “Percent Effect” value is given as -5.805%. Then `CC1c2ncc(COc3cccnc3)n2CCN1Cc1cnn(C)c1.O=C(O)C(F)(F)F.O=C(O)C(F)(F)F` (centres undefined), with 101.1%; and `CN(C)C(=O)c1ccn(-c2ccc3ccccn23)n1`, with 2.89%; and `Cc1ncc(C(=O)N2C[C@H]3CC[C@@H]2CN(S(=O)(=O)N(C)C)C3)c(C)n1`, with 4.102%. For the molecule `Cc1cccnc1CN1CCC(c2nnc(Cn3cccn3)n2C)CC1`, the “Percent Effect” value is 7.8%.

Turning to `CC(NC(=O)CNCCn1cccn1)c1ccc2c(c1)CCCC2` (centres undefined), the “Percent Effect” value was 2.456%. The value for `Cc1cncc(C(=O)N2CCC3(CC2)C(=O)Nc2ccccc23)c1` was -7.764%; that for `CC(NC(=O)N1CCC2(C1)OCCO2)c1cccc(Cl)c1` (centres undefined) was -15.89%. Then `COc1ncc(C2(O)CCN(Cc3cccs3)CC2)c(OC)n1.Cl`, with -7.48%; and `COCC1CN(Cc2cc(C)on2)Cc2cnn(C)c21.O=C(O)C(F)(F)F.O=C(O)C(F)(F)F` (centres undefined), with -1.756%.

With `CCC1CCCN(S(=O)(=O)c2cnn(C)c2)C1` (centres undefined), the “Percent Effect” value stood at 12.29%.

For the molecule `CC(C)c1cc(C(=O)N2CCCC2c2nc(-c3ccccc3)no2)[nH]n1` (centres undefined), the “Percent Effect” value is given as -1.356%. With `O[C@H]1CN(Cc2ccnc(N3CCCC3)n2)CC[C@@]12CCCO2`, the “Percent Effect” value stood at 120.1%.

Regarding `CCOc1ccccc1-c1noc(CN2CCN(CCOC)CC2)n1`, the “Percent Effect” value was 9.475%. On to `CC1CCc2sc(C(=O)Nc3cnn(C)c3)cc2C1` (centres undefined), for which the “Percent Effect” value came out at 18.64%. `CNC(=O)c1ccc(Cn2ccnc2S(C)(=O)=O)cc1`: the “Percent Effect” value stood at -4.025%. The value for `CC(C)CNC[C@H]1COCc2nc3cccnc3n21` was -3.474%; that for `CCn1ccnc1C1CCN(Cc2cccc(Cl)c2)CC1` was 9.663%. With `Cc1cccc(NC(=O)c2[nH]nc(C(C)C)c2Br)n1`, the “Percent Effect” value worked out at 122.8%. The value for `Cn1ccc(C(=O)N2CCC3(CC2)CC(Nc2cnccn2)CO3)n1` (centres undefined) was 103.2%.
